Measurements: PubChem BioAssay AID1159580 (chemical genetic matrix, 2015)
In all, about 5,500 compounds went through this assay and about 2,000 (36%) were called active. About 18% were inconclusive and are not listed. Cut-off read from the data, not from the text of the source: active = normalized growth mostly below about 0.91 (no sharp cut-off); inconclusive = no clear call, values can overlap the other calls; inactive = mostly above about 0.92. The list shows a part of the results.

Test: chemical genetic growth profiling, strain panel (AID 1159580);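 note: tested at 20 µM; growth read once vehicle control cultures reached saturation at 30 °C; 1 = growth at the plate median or of vehicle wells; lower values mean less growth of the strain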
Settings: S. cerevisiae deletion strains, growth OD

Measured: normalized growth

CCn1c(=O)c2[nH]c(-c3ccccc3)nc2n(CC)c1=O
inactive: locus YAL040C, strain CLN3, hits give low values 1 | locus YCL061C, strain MRC1 (second series), hits give low values 0.997 | locus YDR363W, strain ESC2, hits give low values 1.01 | locus YER002W, strain NOP16, hits give low values 1.04 | locus YMR307W, strain GAS1, hits give low values 0.992 | locus YNL175C, strain NOP13, hits give low values 1.01 | locus YNL197C, strain WHI3, hits give low values 1.01 | locus YNL224C, strain SQS1, hits give low values 1 | locus YOR083W, strain WHI5 (second series), hits give low values 1.01 | locus YPL055C, strain LGE1, hits give low values 1 | locus YPL241C, strain CIN2, hits give low values 1.01
